The source of these data is PubChem BioAssay (NCATS).

Assay [1] is described as follows: A High-Content qHTS Against Drug Library for the Identification of Small Molecules that Inhibit DYT1 Early Onset Primary Dystonia-Associated Cell Pathology (AID 1645839). Summed up:
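High-content imaging quantified EGFP-TorsinA mislocalization in HEK293-derived cells inducibly expressing DYT1 mutant torsinA, after 48 h exposure to compound given together with tetracycline induction. Cell count served as a toxicity channel alongside %pathology.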

The target of assay [2] is Cytochrome P450 2C9 (Homo sapiens) (UniProt P11712). Put plainly: Cytochrome P450 family 2 subfamily C member 9 (CYP2C9) small molecule antagonists: luciferase biochemical (cell-free) qHTS assay (AID 1645842; active = well fitted curve in the direction sought with a large enough effect in the repeat runs; an effect the other way counts as inactive or inconclusive; note: nearly all actives have a fitted effect of over 55% in size; note: potency is the fitted concentration of half-maximal effect; for activity change, negative = inhibition: % is set by controls: 0 for no effect and ±100 for the full control effect). Summed up: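 P450-Glo CYP2C9 system: proluciferin substrate with enzyme in mix containing 0.4% BSA, 10 min at room temperature, then NADPH regeneration solution added and incubated 1 h at 37C. Detection reagent stopped reaction; luminescence read after 20 min as RLU.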

Assay [3] can be described thus: Cytotoxicity counterscreen for inhibitors of SARS-CoV-2 cell entry (AID 1645845). Note: nearly all actives have a fitted effect of over 50% in size. The method in brief: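 ATP-content luminescence (ATPLite 1step, 15 min RT) read after 48 h compound exposure of Expi293F cells stably expressing human ACE2; normalized to cells-only wells and media-only wells.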
A short description of assay [4]: Primary qHTS for inhibitors of nuclear receptor binding SET domain protein 2 (NSD2) in an isogenic RCH-ACV NSD2 p.E1099K mutant (9B) (AID 1645876; active = well fitted curve in the direction sought with a large enough effect; an effect the other way counts as inactive or inconclusive; note: nearly all actives have a fitted effect of over 70% in size; note: potency is the fitted concentration of half-maximal effect).
A short description of assay [5]: Primary qHTS for inhibitors of nuclear receptor binding SET domain protein 2 (NSD2) in an RCH-ACV wild type WT cells (2C) (AID 1645877; active = well fitted curve in the direction sought with a large enough effect; an effect the other way counts as inactive or inconclusive; note: nearly all actives have a fitted effect of over 70% in size; note: potency is the fitted concentration of half-maximal effect).
Assay [6] has as its target Cytochrome P450 2D6 (Homo sapiens) (UniProt P10635). As to the kind of experiment: Cytochrome P450 family 2 subfamily D member 6 (CYP2D6) small molecule antagonists: luciferase biochemical (cell-free) qHTS assay (AID 1645840; active = well fitted curve in the direction sought with a large enough effect in the repeat runs; an effect the other way counts as inactive or inconclusive; note: nearly all actives have a fitted effect of over 55% in size; note: potency is the fitted concentration of half-maximal effect; for activity change, negative = inhibition: % is set by controls: 0 for no effect and ±100 for the full control effect). The method in brief: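 P450-Glo CYP2D6 system: proluciferin substrate converted by enzyme to luciferin, read by luminescence proportional to activity. Enzyme-substrate mix with compound 10 min at room temperature, then NADPH regeneration 1 h before detection reagent.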

The target of assay [7] is Cytochrome P450 3A4 (Homo sapiens) (UniProt P08684). As to the kind of experiment: Cytochrome P450 family 3 subfamily A member 4 (CYP3A4) small molecule antagonists: luciferase qHTS assay (AID 1645841; active = well fitted curve in the direction sought with a large enough effect in the repeat runs; an effect the other way counts as inactive or inconclusive; note: nearly all actives have a fitted effect of over 45% in size; note: potency is the fitted concentration of half-maximal effect). The method in brief: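 Luminescent CYP3A4 activity readout: compounds plus enzyme-substrate mix 10 min at room temperature, reaction started with NADPH regenerating system for 1 h, stopped with detection reagent, read after 20 min. Ketoconazole served as control.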

Assay [8] is described as follows: Primary qHTS to identify inhibitors of SARS-CoV-2 cell entry (AID 1645846). Note: nearly all actives have a fitted effect of over 45% in size. Note: potency is the fitted concentration of half-maximal effect. The following applies: activity change, negative = inhibition: at 57.1 µM (top of the series) unless noted. Summed up: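 Inhibition of spike-mediated entry was scored in human ACE2-transfected Expi293F cells. Particles were MLV-pseudotyped with Wuhan-Hu-1 S carrying a 19-aa C-terminal deletion; signal was luciferase after two days, scaled between spike PP and fusion-protein-free PP.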

Assay [9] deals with Rap guanine nucleotide exchange factor 3 (Homo sapiens) (UniProt O95398). As to the kind of experiment: Confirmatory qHTS for agonist of cAMP-regulated guanine nucleotide exchange factor 3 (EPAC1) (AID 1645881; active = well fitted curve in the direction sought with a large enough effect; an effect the other way counts as inactive or inconclusive;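 note: EPAC1 catalysed release of BODIPY-GDP from Rap1B seen as fluorescence loss; 100% = effect of cAMP agonist control; nearly all actives have a fitted effect of over 75% in size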).
Assay [10] concerns the target Rap guanine nucleotide exchange factor 4 (Homo sapiens) (UniProt Q8WZA2). As to the kind of experiment: Confirmatory qHTS for agonist of cAMP-regulated guanine nucleotide exchange factor 4 (EPAC2) (AID 1645884; active = well fitted curve in the direction sought with a large enough effect; an effect the other way counts as inactive or inconclusive;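 note: nucleotide exchange releases bodipy-GDP from Rap1 and this lowers its fluorescence; % is set by controls: 0 for no effect and ±100 for the full control effect; nearly all actives have a fitted effect of over 65% in size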).
The nature of assay [11]: Confirmatory qHTS to identify inhibitors of SARS-CoV-2 cell entry (AID 1645844). Note: % is set by controls: 0 for no effect and ±100 for the full control effect; nearly all actives have a fitted effect of over 45% in size. The method in brief: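 Luminescence entry read-out after 48 h: spike-pseudotyped MLV particles (Wuhan-Hu-1, 19-aa C-terminal truncation) added to compound-pretreated (1 h) HEK293-ACE2 cells; Data were normalised to bald PP and spike PP wells.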
A short description of assay [12]: VSVG counterscreen qHTS to identify inhibitors of SARS-CoV-2 cell entry (AID 1645847). Note: % is set by controls: 0 for no effect and ±100 for the full control effect; nearly all actives have a fitted effect of over 65% in size. The method in brief: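 Luminescence from a luciferase reporter, normalised to bald particle and VSV-G pseudotyped particle wells, is the read-out. Cells are HEK293 expressing human ACE2, exposed to compound 1 h before a 48 h particle infection at 37 °C.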
Assay [13] has as its target Papain (Carica papaya) (UniProt P00784). Put plainly: Primary qHTS assay for inhibitors of the protease papain (AID 1645873; active = well fitted curve in the direction sought with a large enough effect; an effect the other way counts as inactive or inconclusive;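 note: papain turnover of Z-FR-AMC read as the AMC fluorescence gain over 10 min; % is set by controls: 0 for no effect and ±100 for the full control effect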).

Results filed as inconclusive are left out. Activity calls are given as the source filed them. Unless noted, calls come from the whole dose curve.

Sequence of Cytochrome P450 3A4 (Homo sapiens) (P08684 whole entry, looked up): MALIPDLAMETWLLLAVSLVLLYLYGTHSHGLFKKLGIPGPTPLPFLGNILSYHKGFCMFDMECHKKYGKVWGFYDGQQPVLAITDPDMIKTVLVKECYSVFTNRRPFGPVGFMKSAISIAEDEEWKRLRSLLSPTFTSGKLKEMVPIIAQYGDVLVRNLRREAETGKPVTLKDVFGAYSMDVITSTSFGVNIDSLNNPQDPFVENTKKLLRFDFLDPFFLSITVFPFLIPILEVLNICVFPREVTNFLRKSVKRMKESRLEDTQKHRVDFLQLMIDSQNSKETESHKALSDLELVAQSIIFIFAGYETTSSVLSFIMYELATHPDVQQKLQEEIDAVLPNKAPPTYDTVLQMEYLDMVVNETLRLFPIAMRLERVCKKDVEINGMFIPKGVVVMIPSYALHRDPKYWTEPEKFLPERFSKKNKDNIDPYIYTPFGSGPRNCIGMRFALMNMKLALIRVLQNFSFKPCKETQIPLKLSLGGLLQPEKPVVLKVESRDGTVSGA
Sequence of Cytochrome P450 2D6 (Homo sapiens) (P10635 whole entry, looked up): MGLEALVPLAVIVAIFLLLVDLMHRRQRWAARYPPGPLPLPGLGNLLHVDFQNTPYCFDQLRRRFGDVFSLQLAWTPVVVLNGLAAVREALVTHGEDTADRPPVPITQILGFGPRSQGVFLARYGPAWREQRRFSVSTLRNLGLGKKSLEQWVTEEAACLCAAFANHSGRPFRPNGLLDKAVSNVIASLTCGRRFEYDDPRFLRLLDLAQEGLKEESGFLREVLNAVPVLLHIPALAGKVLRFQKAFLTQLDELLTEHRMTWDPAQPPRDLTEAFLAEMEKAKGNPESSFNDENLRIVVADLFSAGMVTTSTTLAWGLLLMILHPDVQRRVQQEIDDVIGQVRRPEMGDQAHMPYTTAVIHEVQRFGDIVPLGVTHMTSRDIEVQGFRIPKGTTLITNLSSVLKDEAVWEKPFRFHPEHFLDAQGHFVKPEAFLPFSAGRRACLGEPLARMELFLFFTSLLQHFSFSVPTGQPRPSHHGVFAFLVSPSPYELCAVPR
Sequence of Cytochrome P450 2C9 (Homo sapiens) (P11712 whole entry, looked up): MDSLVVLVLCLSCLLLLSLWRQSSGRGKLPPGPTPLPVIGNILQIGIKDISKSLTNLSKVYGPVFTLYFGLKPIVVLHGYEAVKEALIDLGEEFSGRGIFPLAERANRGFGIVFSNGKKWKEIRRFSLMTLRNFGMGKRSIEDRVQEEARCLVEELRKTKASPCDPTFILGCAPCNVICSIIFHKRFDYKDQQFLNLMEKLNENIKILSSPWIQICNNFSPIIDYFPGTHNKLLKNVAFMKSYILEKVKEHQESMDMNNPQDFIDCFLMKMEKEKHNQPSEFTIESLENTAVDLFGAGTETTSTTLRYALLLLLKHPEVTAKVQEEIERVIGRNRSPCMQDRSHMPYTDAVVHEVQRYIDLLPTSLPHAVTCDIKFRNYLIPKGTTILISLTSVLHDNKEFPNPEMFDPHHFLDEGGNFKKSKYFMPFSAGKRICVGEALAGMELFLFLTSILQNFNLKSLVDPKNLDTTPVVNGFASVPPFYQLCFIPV
Sequence of Papain (Carica papaya) (P00784 whole entry, looked up): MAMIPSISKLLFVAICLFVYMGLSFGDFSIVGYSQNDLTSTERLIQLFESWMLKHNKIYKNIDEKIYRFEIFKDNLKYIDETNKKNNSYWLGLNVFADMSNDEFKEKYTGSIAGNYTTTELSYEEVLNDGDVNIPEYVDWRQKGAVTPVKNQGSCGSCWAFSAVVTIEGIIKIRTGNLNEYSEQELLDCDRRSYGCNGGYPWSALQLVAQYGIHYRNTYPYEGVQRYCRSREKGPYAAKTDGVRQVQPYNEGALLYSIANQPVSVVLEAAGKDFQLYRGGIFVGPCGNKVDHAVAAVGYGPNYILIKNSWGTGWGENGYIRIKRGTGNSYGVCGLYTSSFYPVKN
Sequence of Rap guanine nucleotide exchange factor 4 (Homo sapiens) (Q8WZA2 whole entry, looked up): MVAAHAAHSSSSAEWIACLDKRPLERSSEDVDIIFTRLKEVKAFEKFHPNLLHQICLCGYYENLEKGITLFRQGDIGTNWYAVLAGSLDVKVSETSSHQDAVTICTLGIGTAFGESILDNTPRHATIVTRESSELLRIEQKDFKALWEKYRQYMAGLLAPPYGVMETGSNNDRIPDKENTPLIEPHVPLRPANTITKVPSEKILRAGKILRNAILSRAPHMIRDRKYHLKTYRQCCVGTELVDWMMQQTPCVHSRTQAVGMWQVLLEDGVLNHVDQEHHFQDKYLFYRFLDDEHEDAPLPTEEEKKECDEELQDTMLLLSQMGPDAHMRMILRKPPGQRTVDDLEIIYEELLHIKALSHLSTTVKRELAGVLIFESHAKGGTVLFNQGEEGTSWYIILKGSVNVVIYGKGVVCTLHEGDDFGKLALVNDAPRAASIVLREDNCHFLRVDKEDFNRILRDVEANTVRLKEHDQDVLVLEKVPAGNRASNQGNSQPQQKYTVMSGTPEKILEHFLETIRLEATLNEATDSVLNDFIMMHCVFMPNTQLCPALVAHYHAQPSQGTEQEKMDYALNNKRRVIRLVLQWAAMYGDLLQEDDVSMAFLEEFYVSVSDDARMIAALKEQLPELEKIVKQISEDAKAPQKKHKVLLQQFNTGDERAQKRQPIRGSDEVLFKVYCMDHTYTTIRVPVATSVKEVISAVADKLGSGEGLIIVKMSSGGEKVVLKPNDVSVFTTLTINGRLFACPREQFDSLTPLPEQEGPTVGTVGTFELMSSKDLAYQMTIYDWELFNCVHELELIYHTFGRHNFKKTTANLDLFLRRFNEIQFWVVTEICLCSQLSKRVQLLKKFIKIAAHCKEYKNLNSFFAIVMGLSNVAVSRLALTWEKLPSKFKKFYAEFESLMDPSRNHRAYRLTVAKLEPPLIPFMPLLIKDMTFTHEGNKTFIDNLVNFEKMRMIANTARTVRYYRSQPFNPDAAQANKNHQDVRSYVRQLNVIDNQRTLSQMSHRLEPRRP
Sequence of Rap guanine nucleotide exchange factor 3 (Homo sapiens) (O95398 whole entry, looked up): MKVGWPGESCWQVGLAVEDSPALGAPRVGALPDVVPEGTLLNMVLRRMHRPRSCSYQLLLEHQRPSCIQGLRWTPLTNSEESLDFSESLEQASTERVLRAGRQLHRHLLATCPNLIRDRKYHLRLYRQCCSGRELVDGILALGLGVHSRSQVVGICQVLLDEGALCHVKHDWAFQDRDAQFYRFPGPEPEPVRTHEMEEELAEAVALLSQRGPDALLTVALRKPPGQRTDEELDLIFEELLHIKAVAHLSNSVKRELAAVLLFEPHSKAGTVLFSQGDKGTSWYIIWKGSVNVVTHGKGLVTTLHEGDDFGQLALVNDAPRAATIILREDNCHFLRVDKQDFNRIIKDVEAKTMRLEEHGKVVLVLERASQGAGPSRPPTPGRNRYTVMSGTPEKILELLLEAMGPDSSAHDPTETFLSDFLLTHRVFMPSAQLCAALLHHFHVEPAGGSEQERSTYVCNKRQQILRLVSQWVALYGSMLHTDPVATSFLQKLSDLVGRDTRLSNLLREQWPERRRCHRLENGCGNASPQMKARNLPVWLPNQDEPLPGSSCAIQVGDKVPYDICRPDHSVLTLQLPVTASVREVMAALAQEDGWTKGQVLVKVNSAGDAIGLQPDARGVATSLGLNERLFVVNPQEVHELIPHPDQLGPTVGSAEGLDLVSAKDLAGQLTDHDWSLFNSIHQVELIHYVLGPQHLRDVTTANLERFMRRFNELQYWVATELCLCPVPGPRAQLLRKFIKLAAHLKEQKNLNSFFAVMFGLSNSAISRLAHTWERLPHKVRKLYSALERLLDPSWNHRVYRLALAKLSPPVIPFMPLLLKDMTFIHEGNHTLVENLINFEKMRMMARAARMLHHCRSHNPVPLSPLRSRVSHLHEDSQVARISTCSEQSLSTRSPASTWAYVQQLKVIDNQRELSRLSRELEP

In the case of `C[C@]12CC[C@H]3[C@@H](CCC4=CC(=O)CC[C@@H]43)[C@@H]1CC[C@@H]2OC(=O)CCC1CCCCC1`, the call in assay [1] was inactive. The figures for the Potency in assay [2], in assay [4] and in assay [5] were 24.5 µM (active), 23.7 µM (active) and 18.8 µM (active), respectively. Also, in assay [3], the Potency result is “inactive”.

Turning to `C[C@]12CC[C@@H]3c4ccc(OC(=O)N(CCCl)CCCl)cc4CC[C@H]3[C@@H]1CC[C@@H]2O`, the Potency result in [6], in assay [7], in assay [2], in assay [3] and in [8] was “inactive” in each case. For the same compound, the call in assay [9] and in assay [10] was inactive.

Turning to `COc1cc(CCN)cc(OC)c1OC`, in assay [1], the result was inactive. In addition, the Potency result in assay [2] was “inactive”. In addition, the Potency in [5] is 41.8 µM (active).

With `NC(=O)c1cc([N+](=O)[O-])cc([N+](=O)[O-])c1`, in assay [1], the compound was classed as inactive. The Potency in assay [7] was 9.65 µM (active). Also, the Potency entry in assay [2], in assay [3], in assay [4] and in [5] was “inactive” in each case. Besides, the activity change, negative = inhibition in [8] is -10.7%.

Take `CCC(C)(C)c1ccc(O)cc1`: the outcome in [1] was inactive. The Potency entry in assay [6] and in assay [4] was “inactive” each time.

As to `CC(C)c1cccc(C(C)C)c1O`, the call in [1] and in assay [13] was inactive. Also, the Potency result in assay [11], in assay [3], in assay [12] and in [4] was “inactive” throughout. Further, the activity change, negative = inhibition in [8] is -52.4%.

As for `CNC(C)(C)Cc1ccccc1`, the result in assay [1] was inactive. The Potency result in assay [2], in [3], in assay [8], in assay [4] and in assay [5] was “inactive” each time.

Turning to `O=C1OC(CCN2CCCCC2)OC1(c1ccccc1)c1ccccc1` (stereo not given), the Potency in assay [6] was 0.617 µM (active); in assay [4] it was 8.41 µM (active); in assay [5], 13.3 µM (active).

On to `O=C1OC(c2ccc(O)c(S(=O)(=O)O)c2)(c2ccc(O)c(S(=O)(=O)O)c2)c2c(Br)c(Br)c(Br)c(Br)c21`, for which the outcome in assay [1] was inactive. Further, the Potency entry in [2], in [3], in assay [8], in assay [4] and in [5] was “inactive” each time.

As for `CN(C)CCc1c[nH]c2cccc(OP(=O)(O)O)c12`, the compound was called inactive in assay [1]. In addition, the Potency result in [2], in [4] and in assay [5] was “inactive” in each case.

As to `C=CCC1(C(C)CC)C(=O)NC(=O)NC1=O` (stereo not given), the call in [1] was inactive. For the same compound, the Potency result in [2], in assay [3], in [4] and in assay [5] was “inactive” in each case. Also, the activity change, negative = inhibition in assay [8] is -17.9%.

With `CC(=O)NC1CCSC1=O` (stereo not given), the result in assay [1] was inactive. The Potency entry in assay [6], in [4] and in assay [5] was “inactive” each time.

For `COC(=O)[C@@H](N)CCCN/C(N)=N/[N+](=O)[O-]`, in [1], the call was inactive. For the same compound, the Potency result in [6], in assay [4] and in assay [5] was “inactive” throughout.

`CC(C)c1c(CN(C)C(C)Cc2ccccc2)n(C)n(-c2ccccc2)c1=O` (stereo not given): the Potency result in assay [6], in assay [4] and in [5] was “inactive” each time. The Potency in assay [2] was 7.76 µM (active).

`O=c1[nH]c2ccccc2n1C1CCNCC1`: the compound was called inactive in [1]. In addition, the Potency result in [2], in assay [4] and in assay [5] was “inactive” in each case.

As to `CCOP(=S)(OCC)Oc1ccc2c(C)c(Cl)c(=O)oc2c1`, the Potency was 15.5 µM (active) in [6], 6.92 µM (active) in [2], 7.5 µM (active) in assay [4] and 6.68 µM (active) in assay [5]. Also, in [3], the Potency result is “inactive”.

Turning to `Clc1ccc(C(c2ccc(Cl)cc2)C(Cl)(Cl)Cl)cc1`, the Potency result in [6], in assay [3], in assay [4] and in assay [5] was “inactive” each time. Besides, in assay [2], the Potency is 2.19 µM (active). Besides, the activity change, negative = inhibition in [8] is 2.18%.

With `CCN(CC)CCc1c[nH]c2ccccc12`, the Potency in assay [6] is 5.91 µM (active). For the same compound, the Potency result in [7] and in assay [2] was “inactive” each time.

Regarding `CC1(C)C(C=C(Cl)Cl)C1C(=O)OC(C#N)c1cccc(Oc2ccccc2)c1` (stereo not given), the call in assay [1] was inactive. The Potency entry in [6], in assay [4] and in assay [5] was “inactive” in each case.

As for `NNc1ccccc1`, in assay [2], the Potency result is “inactive”.

`O=c1oc2ccccc2c(O)c1Cc1c(O)c2ccccc2oc1=O`: in assay [1], the result was inactive. Moreover, the Potency result in [3] and in assay [8] was “inactive” throughout. In assay [4], the Potency is 21.1 µM (active).

Take `O=C1CN=C(c2ccccc2)c2cc([N+](=O)[O-])ccc2N1`: in [1], the call was inactive. In addition, the Potency result in assay [6] and in assay [4] was “inactive” in each case.

Consider `CCCCCCCCCCCCCCCCCC(=O)O`, for which the Potency entry in assay [6], in [2] and in assay [3] was “inactive” throughout. Besides, the activity change, negative = inhibition in assay [8] was -6.11%.

As to `[N-]=[N+]=CC(=O)OC[C@H](N)C(=O)O`, in assay [1], the call was inactive. Further, the Potency entry in [2], in assay [4] and in assay [5] was “inactive” each time.

`CC(C)(C)c1ccc(O)cc1`: in [1], the compound was classed as inactive. Moreover, the activity change, negative = inhibition in assay [8] is -17.1%.

For `O=c1c(C2CC(c3ccc(-c4ccc(Br)cc4)cc3)Cc3ccccc32)c(O)sc2ccccc12` (stereo not given), the Potency result in assay [6] is “inactive”. Moreover, the Potency is 9.77 µM (active) in assay [2] and 14.1 µM (active) in assay [8].

On to `COc1ccc2c(c1OC)C(=O)O[C@H]2[C@@H]1c2cc3c(cc2CCN1C)OCO3`, for which the outcome in [13] was inactive.

As for `Nc1ccc(C(=O)Oc2ccccc2)c(O)c1`, the Potency entry in [3] and in assay [8] was “inactive” in each case.

`O=c1cc(O)c(Cl)c[nH]1`: the Potency entry in [3] and in assay [8] was “inactive” throughout.

Consider `CC(=O)[C@H]1CC[C@H]2[C@@H]3C=CC4=CC(=O)CC[C@@]4(C)[C@@H]3CC[C@]12C`, for which, in assay [3], the Potency result is “inactive”. Besides, the activity change, negative = inhibition in assay [8] is -10.8%.

On to `NC(N)=NC(=O)Cc1c(Cl)cccc1Cl`, for which the Potency entry in [3] and in assay [8] was “inactive” each time.

In the case of `CC(=O)OCC(=O)[C@@]1(O)[C@H](OC(C)=O)C[C@H]2[C@@H]3CCC4=CC(=O)C=C[C@]4(C)[C@@]3(F)[C@@H](O)C[C@@]21C`, the Potency result in [3] and in assay [8] was “inactive” each time.

For the compound `CCCCCCCC(=O)OCC(COC(=O)CCCCCCC)OC(=O)CCCCCCC`, the Potency entry in assay [3] and in [8] was “inactive” in each case.
